Screens as filed in PubChem.
KLF5 inhibitor = KLF5 expression inhibitors, primary screen, DLD-1 cells, luminescence. inhibition, % at 5 µM. hit rate 0.23% among 290,000. DLD-1 KLF5 promoter-luciferase reporter;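 active = inhibition above a per-plate limit of that plate's mean compound inhibition plus 3 SD, cut at about 60% in these data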;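 also: 0% = DMSO wells and 100% = LY294002 at 200 µM; higher means less KLF5 promoter-driven luciferase light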
Ba/F3 V617F tox = reduced viability of JAK2V617F-dependent Ba/F3 cells, primary screen, JAK2V617F inhibitor project, cell-based, Ba/F3 EpoR-JAK2V617F, luminescence | ATP luminescence | inhibition, % at 5.6 µM | hit rate 1.1% among 220,000 | AID 1446, 2008;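 active = inhibition above the campaign mean plus 3 SD over all tested compounds, cut at about 24% in these data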;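 also: cytokine-independent growth of Ba/F3 cells driven by EpoR plus mutant JAK2; 0% = DMSO-treated cells and 100% = JAK inhibitor I control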
IEC-6 cytotox = cytotoxicity in IEC-6 intestinal epithelial cells, primary screen, cytotoxicity control for KLF5 inhibitor project, cell-based, luminescence; inhibition, % at 5 µM; hit rate 0.78% among 290,000; AID 1825, 2009; IEC-6 cytotoxicity, luminescence viability; in the data active = inhibition above about 22%;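 also: 0% = plate median of test compound wells and 100% = cytotoxic reference compound wells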
aSyn UTR inh = MLPCN primary screen, SNCA 5' untranslated region. alpha-synuclein 5'UTR reporter, inhibitor activity. inhibition, % (tested at 7.5 µM). hit rate 0.82% among 300,000; in the data active = inhibition above about 60%; inconclusive = no clear call, values can overlap the other calls;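 also: H4 neuroglioblastoma cells stably carrying SNCA 5'UTR luciferase fusion; 0% = DMSO wells and 100% = positive control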
BaF3 tox = parental Ba/F3 cell viability inhibition, counter-screen for JAK2V617F inhibitor project, murine pro-B, CellTiter-Glo luminescence; CellTiter-Glo ATP luminescence; AID 1486, 2009; inhibition, % at 5.6 µM; hit rate 1.1% among 220,000;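 active = inhibition above a per-campaign cutoff, the mean inhibition of all tested compounds plus 3 SD, cut at about 27% in these data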;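 also: 0% = DMSO wells and 100% = JAK Inhibitor I control wells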
APP 5UTR inh = inhibitors of APP translation via 5'UTR reporter, primary screen, APP 5'UTR luciferase, SH-SY5Y cells; inhibition, % at 2 µM; hit rate 0.82% among 190,000; SH-SY5Y APP 5'UTR-luciferase reporter, luminescence;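 active = inhibition above a set limit, derived from the sample mean plus 3 SD, cut at about 45% in these data; inconclusive = one replicate passes the limit while the other fails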
* = called active by the depositor; u = inconclusive; x = not tested or not shown. Sampled rows, rich in hits. Any-hit rate of the full collection: about 2.2%.

SMILES	KLF5 inhibitor	Ba/F3 V617F tox	IEC-6 cytotox	aSyn UTR inh	BaF3 tox	APP 5UTR inh
COc1ccccc1N1CCN(C(=O)c2cc(-c3ccc(F)cc3)on2)CC1	5	x	1	3	x	x
CC1=NN(C(N)=S)C(=O)C1N=Nc1ccc(F)cc1 (configuration not stated)	-129	x	-1	-89	x	x
CCOc1ccc(OCC(=O)Nc2nccs2)cc1	23	-1	2	69*	12	-157
Cc1nc(NC(C)c2ccccc2)c2oc3ccccc3c2n1 (configuration not stated)	-9	2	3	0	35*	-7
On1nnc2ccc(C(F)(F)F)cc21	-21	-1	-11	-11	3	4
CCN1CCN(CCCN(Cc2ccco2)C(=S)Nc2ccc(Cl)c(C)c2)CC1	-16	38*	5	1	28*	-8
Cc1ccc(-n2c(-c3ccccc3)c[nH]c2=S)cc1	-8	-1	-7	-2	2	-11
CC(C)C[C@H](NC(=O)C1CC(=O)N(c2ccc3c(c2)OCCO3)C1)C(=O)N1CCCCC1 (some centres not stated)	-20	x	-9	-8	x	x
CCOc1ccc(N(CC(=O)Nc2ccc(C)cc2)S(=O)(=O)c2c(C)noc2C)cc1	-1	-2	-1	0	-1	-20
O=C(c1ccc(NC2=NC3CS(=O)(=O)CC3S2)cc1)N1CCN(c2ccccc2F)CC1 (configuration not stated)	-9	x	3	17	x	x
O=[N+]([O-])c1cccc(-c2cc3cccc[n+]3cc2-c2cccc([N+](=O)[O-])c2)c1	-3	3	1	1	0	1
Cc1cc(Cl)ccc1OCC(=O)Nc1ccncc1	-36	x	1	-81	x	x
O=C1C(Cl)=C(NC(=O)c2ccccc2)C(=O)C(Cl)=C1NC(=O)c1ccccc1	-2	x	100*	-37	x	x
OCCN(CCO)Cc1ccc(Br)cc1	-6	0	2	3	5	-11
C[C@H]1O[C@H](O[C@H]2[C@H](O)[C@@H](O)[C@@H](O[C@H]3[C@H](O)[C@@H](O)C(O)O[C@@H]3CO)O[C@@H]2CO)[C@H](O)[C@@H](O)[C@@H]1N[C@H]1C=C(CO)[C@@H](O)[C@H](O)[C@H]1O (some centres not stated)	10	24*	34*	-9	-7	x
CCOc1ccc(OCC)c(NC(=O)CCCN2C(=O)c3cccnc3C2=O)c1	-3	-1	1	11	3	0
Cc1[nH]n(-c2ccccc2)c(=O)c1N=Nc1c(O)cc(S(=O)(=O)N(C)C)c2ccccc12	x	x	x	71*	x	x
O=C(Nc1nc2ccccc2s1)C1CCN(S(=O)(=O)c2cc([N+](=O)[O-])ccc2Cl)CC1	3	4	0	-81	43*	x
COc1cccc(C(c2nnnn2Cc2ccco2)N2CCN(c3cccc(C)c3C)CC2)c1OC (configuration not stated)	-19	-4	-8	52	2	-13
S=C(NCc1ccco1)Nc1ccc(N2CCOCC2)cc1	-46	0	3	-29	9	-24
NC(=O)c1sc2nc3c(c(-c4cccs4)c2c1N)CCCC3	-2	-1	-10	45	0	46*
O=C(C/C=N/OCc1ccc(Cl)cc1)c1cnc(-c2ccccc2)s1	7	-4	-10	10	-1	-24
COCCCN=C1NN=C(c2cc(C)n(Cc3ccccc3Cl)c2C)CS1	-14	-2	7	23	4	76*
Cc1cc(C(=O)CSc2nnc3ccccn23)c(C)n1-c1ccccc1	41	-6	-4	102*	0	20
C/C(=N\NC(=O)c1cc(-c2cccnc2)nc2ccccc12)c1ccccc1O	-12	-1	10	86*	6	56*
SMILES	KLF5 inhibitor	Ba/F3 V617F tox	IEC-6 cytotox	aSyn UTR inh	BaF3 tox	APP 5UTR inh
Cc1ccc2c(c1)nnn2C1CCN(S(=O)(=O)c2ccc(C(=O)N3C(C)CCCC3C)cc2)CC1 (configuration not stated)	-8	51*	6	-36	58*	5
CCCCn1c(CN(C)Cc2ccccc2)nc2c1c(=O)n(C)c(=O)n2C	-28	7	8	-1	29*	-7
Cc1cc(C)n(CCC(=O)N/N=C/c2ccc(O)cc2)n1	-25	-2	-2	21	5	16
CCCN1CCC(NC(=O)Nc2cc(Cl)ccc2OC)CC1	3	1	5	1	90*	0
Cc1ccc(-n2nc(C)c3c2OC(N)=C(C#N)C3c2ccccc2F)cc1 (configuration not stated)	-24	3	-2	10	8	47*
CCO/N=C/c1ccc(OC)c(Oc2nc(OC)cc(OC)n2)c1	-20	-4	-6	10	3	-36
C#CC(=O)N(c1cccc(OC)c1)C(C(=O)NC1CCCC1)c1cccs1 (configuration not stated)	5	101*	100*	92*	80*	19
COc1ccc(N2C(=O)CCC(C(=O)O)C2c2ccc(F)cc2)cc1 (configuration not stated)	-3	2	1	-1	7	-14
Cc1ccc2c(CN(C)Cc3ccc(OC(F)F)cc3)cc(=O)oc2c1C	1	x	4	1	x	x
CN(C)CCCNC(=S)NCC(c1ccc(Cl)cc1Cl)c1c[nH]c2ccccc12 (configuration not stated)	-37	x	10	111*	x	x
CC(C)COc1ccc(C(=O)Nc2sc3c(c2C(=O)O)CC(C)(C)OC3)cc1	12	-3	3	63*	5	8
C/C(=N\NC(=O)c1c(Br)c(C)nn1C)c1cccc(NC(=O)C2CCC2)c1	-41	3	4	-37	5	-8
CCc1nnc(NC(=O)c2nc(Cl)ccc2Cl)s1	-36	x	-2	0	x	x
O=C(O)c1ccc(N/N=C/c2ccc3c(c2)OCO3)cc1	60	-1	1	94*	5	31
COc1cc(/C=C(\C#N)c2[nH]nc(N)c2C#N)cc(OC)c1O	-9	-1	3	21	6	49*
CN[C@H]1CCc2cc(OC)c(OC)c(OC)c2-c2ccc(OC)c(=O)cc21	x	x	x	90*	x	x
CCCCOc1ccc(Br)cc1CSC(=N)N	-10	30*	3	-14	34*	52*
C/C=C/n1ccnc1CC(O)(c1ccccc1)c1ccc(C)cc1 (configuration not stated)	x	x	x	-5	x	x
COc1ccc(-c2cc(C(=O)N3CC(C)CC(C)C3)c3ccccc3n2)cc1OC (configuration not stated)	x	x	x	28	x	x
CC(=O)N(C1=C(N)C(=O)c2ccccc2C1=O)c1ccccc1	-34	x	-3	78*	x	x
CN(C)c1ccc(/C=C2\SC(=O)N(CCc3nnc(N)s3)C2=O)cc1	-36	1	3	80*	-2	x
COC(=O)CSc1nnc(-c2sc3cc(OC)ccc3c2Cl)n1C	-22	1	-2	-2	5	-10
Cc1nc2sc(-c3ccccc3)cc2c(=O)n1N	6	4	7	75*	4	x
